# Laboratory results: paper PMC11006913
# Target: HOXD13 (Homo sapiens, UniProt P35453 263-343, T313R)
# Experiment: PBM; 200 nM protein, PBS
# Conditions: dsDNA, one strand shown
# Chain of HOXD13 (Homo sapiens, UniProt P35453 263-343, T313R) (P35453 263-343 T313R): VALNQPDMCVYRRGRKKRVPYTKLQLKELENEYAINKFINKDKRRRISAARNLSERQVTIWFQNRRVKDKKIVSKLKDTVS
row,Sequence,binding signal
1,GGCCCGAA,"9.5 upbm affinity estimate (log intensity, higher = more binding, comparable within an allelic series)"
2,CCCTGGAG,"9.64 upbm affinity estimate (log intensity, higher = more binding, comparable within an allelic series)"
3,AAGGGGGG,"9 upbm affinity estimate (log intensity, higher = more binding, comparable within an allelic series)"
4,TCTCGTAA,"10.5 upbm affinity estimate (log intensity, higher = more binding, comparable within an allelic series)"
5,CCGTAAAA,"10.5 upbm affinity estimate (log intensity, higher = more binding, comparable within an allelic series)"
6,CTTGTAAA,"10.9 upbm affinity estimate (log intensity, higher = more binding, comparable within an allelic series)"
7,CATATAAA,"10.9 upbm affinity estimate (log intensity, higher = more binding, comparable within an allelic series)"
8,GGCCCACC,"9.47 upbm affinity estimate (log intensity, higher = more binding, comparable within an allelic series)"
9,CGCCGCCC,"9.48 upbm affinity estimate (log intensity, higher = more binding, comparable within an allelic series)"
10,CCTGAAGG,"9.53 upbm affinity estimate (log intensity, higher = more binding, comparable within an allelic series)"
11,CTATAAAG,"10.8 upbm affinity estimate (log intensity, higher = more binding, comparable within an allelic series)"
12,CGCCCCCA,"9.33 upbm affinity estimate (log intensity, higher = more binding, comparable within an allelic series)"
13,GGCCGGCA,"9.49 upbm affinity estimate (log intensity, higher = more binding, comparable within an allelic series)"
14,CGCCCGCG,"9.5 upbm affinity estimate (log intensity, higher = more binding, comparable within an allelic series)"
15,CCGCCCTC,"9.56 upbm affinity estimate (log intensity, higher = more binding, comparable within an allelic series)"
16,TCGGCCCA,"9.58 upbm affinity estimate (log intensity, higher = more binding, comparable within an allelic series)"
17,CTTGTTAA,"10.6 upbm affinity estimate (log intensity, higher = more binding, comparable within an allelic series)"
18,ATTACGAG,"10.5 upbm affinity estimate (log intensity, higher = more binding, comparable within an allelic series)"
19,CGTGCCCC,"9.51 upbm affinity estimate (log intensity, higher = more binding, comparable within an allelic series)"
20,CATGTATA,"10.3 upbm affinity estimate (log intensity, higher = more binding, comparable within an allelic series)"

row,Sequence,binding signal
1,CGCACAGC,"9.44 upbm affinity estimate (log intensity, higher = more binding, comparable within an allelic series)"
2,ATTCATGG,"10.2 upbm affinity estimate (log intensity, higher = more binding, comparable within an allelic series)"
3,TCCATAAA,"10.7 upbm affinity estimate (log intensity, higher = more binding, comparable within an allelic series)"
4,CCCTGACC,"9.5 upbm affinity estimate (log intensity, higher = more binding, comparable within an allelic series)"
5,CATCGGGG,"9.56 upbm affinity estimate (log intensity, higher = more binding, comparable within an allelic series)"
6,CTTATTGC,"10.1 upbm affinity estimate (log intensity, higher = more binding, comparable within an allelic series)"
7,CATCTTAA,"10.1 upbm affinity estimate (log intensity, higher = more binding, comparable within an allelic series)"
8,AGCCGGCC,"9.49 upbm affinity estimate (log intensity, higher = more binding, comparable within an allelic series)"
9,AATAAACC,"10.6 upbm affinity estimate (log intensity, higher = more binding, comparable within an allelic series)"
10,ATTTACAA,"10.7 upbm affinity estimate (log intensity, higher = more binding, comparable within an allelic series)"
11,CCTCATAA,"10.6 upbm affinity estimate (log intensity, higher = more binding, comparable within an allelic series)"
12,AGTTTATA,"10.7 upbm affinity estimate (log intensity, higher = more binding, comparable within an allelic series)"
13,CATCGGGC,"9.55 upbm affinity estimate (log intensity, higher = more binding, comparable within an allelic series)"
14,CGCGATGC,"9.5 upbm affinity estimate (log intensity, higher = more binding, comparable within an allelic series)"
15,GGGTTGAA,"9.64 upbm affinity estimate (log intensity, higher = more binding, comparable within an allelic series)"
16,CTACGTAG,"9.84 upbm affinity estimate (log intensity, higher = more binding, comparable within an allelic series)"
17,CCGCGCTC,"9.52 upbm affinity estimate (log intensity, higher = more binding, comparable within an allelic series)"
18,ATAGCAAT,"10.2 upbm affinity estimate (log intensity, higher = more binding, comparable within an allelic series)"
19,GTTTATGA,"10.9 upbm affinity estimate (log intensity, higher = more binding, comparable within an allelic series)"
20,GAGGGGCC,"9.41 upbm affinity estimate (log intensity, higher = more binding, comparable within an allelic series)"

# Target: HOXD13 (Homo sapiens, UniProt P35453 263-343)
# Experiment: PBM; 200 nM protein, PBS
# Conditions: dsDNA, one strand shown
# Chain of HOXD13 (Homo sapiens, UniProt P35453 263-343) (P35453 263-343): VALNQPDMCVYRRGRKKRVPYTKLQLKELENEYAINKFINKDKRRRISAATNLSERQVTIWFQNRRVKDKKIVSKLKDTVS
row,Sequence,binding signal
1,GGCCCGAA,"9.42 upbm affinity estimate (log intensity, higher = more binding, comparable within an allelic series)"
2,CCCTGGAG,"9.55 upbm affinity estimate (log intensity, higher = more binding, comparable within an allelic series)"
3,AAGGGGGG,"9.33 upbm affinity estimate (log intensity, higher = more binding, comparable within an allelic series)"
4,TCTCGTAA,"11.8 upbm affinity estimate (log intensity, higher = more binding, comparable within an allelic series)"
5,CCGTAAAA,"11.8 upbm affinity estimate (log intensity, higher = more binding, comparable within an allelic series)"
6,CTTGTAAA,"12.3 upbm affinity estimate (log intensity, higher = more binding, comparable within an allelic series)"
7,CATATAAA,"12.1 upbm affinity estimate (log intensity, higher = more binding, comparable within an allelic series)"
8,GGCCCACC,"9.38 upbm affinity estimate (log intensity, higher = more binding, comparable within an allelic series)"
9,CGCCGCCC,"9.53 upbm affinity estimate (log intensity, higher = more binding, comparable within an allelic series)"
10,CCTGAAGG,"9.53 upbm affinity estimate (log intensity, higher = more binding, comparable within an allelic series)"
11,CTATAAAG,"11.9 upbm affinity estimate (log intensity, higher = more binding, comparable within an allelic series)"
12,CGCCCCCA,"9.3 upbm affinity estimate (log intensity, higher = more binding, comparable within an allelic series)"
13,GGCCGGCA,"9.56 upbm affinity estimate (log intensity, higher = more binding, comparable within an allelic series)"
14,CGCCCGCG,"9.42 upbm affinity estimate (log intensity, higher = more binding, comparable within an allelic series)"
15,CCGCCCTC,"9.65 upbm affinity estimate (log intensity, higher = more binding, comparable within an allelic series)"
16,TCGGCCCA,"9.62 upbm affinity estimate (log intensity, higher = more binding, comparable within an allelic series)"
17,CTTGTTAA,"11.8 upbm affinity estimate (log intensity, higher = more binding, comparable within an allelic series)"
18,ATTACGAG,"11.7 upbm affinity estimate (log intensity, higher = more binding, comparable within an allelic series)"
19,CGTGCCCC,"9.62 upbm affinity estimate (log intensity, higher = more binding, comparable within an allelic series)"
20,CATGTATA,"10.8 upbm affinity estimate (log intensity, higher = more binding, comparable within an allelic series)"

row,Sequence,binding signal
1,CGCACAGC,"9.48 upbm affinity estimate (log intensity, higher = more binding, comparable within an allelic series)"
2,ATTCATGG,"10.8 upbm affinity estimate (log intensity, higher = more binding, comparable within an allelic series)"
3,TCCATAAA,"11.9 upbm affinity estimate (log intensity, higher = more binding, comparable within an allelic series)"
4,CCCTGACC,"9.5 upbm affinity estimate (log intensity, higher = more binding, comparable within an allelic series)"
5,CATCGGGG,"9.66 upbm affinity estimate (log intensity, higher = more binding, comparable within an allelic series)"
6,CTTATTGC,"10.7 upbm affinity estimate (log intensity, higher = more binding, comparable within an allelic series)"
7,CATCTTAA,"10.5 upbm affinity estimate (log intensity, higher = more binding, comparable within an allelic series)"
8,AGCCGGCC,"9.41 upbm affinity estimate (log intensity, higher = more binding, comparable within an allelic series)"
9,AATAAACC,"11.8 upbm affinity estimate (log intensity, higher = more binding, comparable within an allelic series)"
10,ATTTACAA,"11.8 upbm affinity estimate (log intensity, higher = more binding, comparable within an allelic series)"
11,CCTCATAA,"11.8 upbm affinity estimate (log intensity, higher = more binding, comparable within an allelic series)"
12,AGTTTATA,"11.9 upbm affinity estimate (log intensity, higher = more binding, comparable within an allelic series)"
13,CATCGGGC,"9.52 upbm affinity estimate (log intensity, higher = more binding, comparable within an allelic series)"
14,CGCGATGC,"9.5 upbm affinity estimate (log intensity, higher = more binding, comparable within an allelic series)"
15,GGGTTGAA,"9.57 upbm affinity estimate (log intensity, higher = more binding, comparable within an allelic series)"
16,CTACGTAG,"9.97 upbm affinity estimate (log intensity, higher = more binding, comparable within an allelic series)"
17,CCGCGCTC,"9.5 upbm affinity estimate (log intensity, higher = more binding, comparable within an allelic series)"
18,ATAGCAAT,"10.7 upbm affinity estimate (log intensity, higher = more binding, comparable within an allelic series)"
19,GTTTATGA,"12 upbm affinity estimate (log intensity, higher = more binding, comparable within an allelic series)"
20,GAGGGGCC,"9.46 upbm affinity estimate (log intensity, higher = more binding, comparable within an allelic series)"
